Compounds with a hit are over-represented: about 10% of the library has one in this group of screens.
VDR inhibitor – Inhibitors of the vitamin D receptor (VDR): qHTS; Vitamin D3 receptor (Homo sapiens), P11473; VDR-SRC2-3 peptide fluorescence polarization, 2 h; Potency, µM, without a hit: max response, negative = inhibition, usual class: inhibitors; 0.93% of 400,000 active; also: potency is read from the fitted curve at half-maximal effect
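The screen uses fluorescence polarization to detect compounds that interfere with recruitment of the SRC2-3 coactivator peptide to VDR; plates are read after 2 h at room temperature.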
Mm-Cpn inhibitor – Inhibitors of TCP-1 ring complex (TRiC) of Methanococcus maripaludis (MmCpn): qHTS; 0.031% of 330,000 active; Chaperonin Mm-Cpn (Methanococcus maripaludis); Potency, µM (top dose mostly 76.9 µM), inactives show top-dose activity, negative = inhibition, most hits filed as inhibitors; purified Mm-Cpn ATPase, ADP Transcreener TR-FRET; also: potency is read from the fitted curve at half-maximal effect; nearly all actives have a fitted effect of over 80% in size
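Purified archaeal Mm-CPN (25nM final) preincubated 10 min at 37degC with compound, then 10uM ATP for 30 min at 37degC; ADP measured by HTRF Transcreener TR-FRET; buffer 30 mM TRIS pH 7.4, 100mM KCl, 5mM MgCl2, 1mM DTT.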
CCT modulator – High-Throughput Screening for Modulators of Cytosolic Chaperonin Activity | activity change, % (no concentration beside the values), hits read low | 0.3% of 360,000 active | purified chaperonin ATPase assay, HTRF ADP detection, 30 min; in the data active = activity change below about -30%
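We incubate TRiC, 40 or 20 nM final, with library compounds at 76 uM and 10 uM ATP for 30 min at 37 °C. ADP formed is detected with Transcreener HTRF reagents after 30 min at room temperature.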
Sfp inh – qHTS Assay for Inhibitors of Bacillus subtilis Sfp phosphopantetheinyl transferase (PPTase); Potency, µM, without a hit: largest response in the series, negative = inhibition, actives largely listed as inhibitors; 3.5% of 310,000 active; Biochemical Sfp PPTase activity, qHTS; 4'-phosphopantetheinyl transferase ffp (Bacillus subtilis), Q9F4F7;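 also: the enzyme is Sfp with the accession as filed and its product quenches rhodamine fluorescence; potency is read from the fitted curve at half-maximal effect; 0% = enzyme reaction without inhibitor and -100% = no enzyme wells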
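Step 1, compound plus 15 nM Sfp-PPTase, 15 min, room temperature. Step 2, add rhodamine-CoA (5 uM) and BHQ-2-YbbR (12.5 uM). Step 3, read 525/598 nm fluorescence at 0 and 30 min.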
G9a block – qHTS Assay for Inhibitors of Histone Lysine Methyltransferase G9a; Histone-lysine N-methyltransferase EHMT2 (Homo sapiens), Q96KQ7; G9a H3K9 monomethylation, AlphaScreen, 2 h; Potency, µM (doses to about 102 µM), for the others: top-dose activity, negative = inhibition, hits mostly inhibitors; 8.8% of 350,000 active; AID 504332, 2011; also: potency is read from the fitted curve at half-maximal effect; nearly all actives have a fitted effect of over 75% in size
Target sequence (Q96KQ7 913-1193 limits assumed): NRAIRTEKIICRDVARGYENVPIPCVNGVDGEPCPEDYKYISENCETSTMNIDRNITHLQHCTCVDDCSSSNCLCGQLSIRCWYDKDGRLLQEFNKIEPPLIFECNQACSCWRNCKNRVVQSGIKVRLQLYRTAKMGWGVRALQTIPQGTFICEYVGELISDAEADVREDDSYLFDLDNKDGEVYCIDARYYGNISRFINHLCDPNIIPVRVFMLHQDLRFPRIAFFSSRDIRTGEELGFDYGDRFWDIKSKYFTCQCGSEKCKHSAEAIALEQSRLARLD
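G9a (20 nM) preincubated 15 min RT with compounds, then 500 nM biotinylated H3K9 peptide and 20 uM SAM added; 2 h RT reaction. Monomethyl-H3K9 product detected by AlphaScreen with anti-H3K9me1 antibody, streptavidin donor and anti-rabbit IgG acceptor beads.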
PLK1 PBD block – qHTS for Inhibitors of PLK1-PDB (polo-like kinase 1 - polo-box domain): Primary Screen | Plk1 PBD binding of FITC phosphopeptide, fluorescence polarization | Potency, µM, for the others: max response, negative = inhibition, actives largely listed as inhibitors | 2.8% of 360,000 active | AID 720504, 2013; also: potency is read from the fitted curve at half-maximal effect; series mostly up to about 57 µM; nearly all actives have a fitted effect of over 65% in size
* hit, by the source's call; ? = inconclusive; · = no result given; [ ] = remark or other dose. Unless noted, calls follow the shape of the dose curve; as a rule, active = well fitted curve in the direction sought with a large enough effect; inconclusive = small, poorly fitted or top-dose-only effect, or another doubt; inactive = no such curve, though single readings can be large; an effect the other way counts as inactive or inconclusive. Unless noted, % is scaled to controls: 0 for no effect and ±100 for the full control effect.

SMILES	VDR inhibitor	Mm-Cpn inhibitor	CCT modulator	Sfp inh	G9a block	PLK1 PBD block
CC(=O)NCCNc1ncnc2ccc(-c3ccccc3C#N)cc12	-7.0%	·	·	8.8%	16.6%[0.501 µM]	·
CCOC(=O)c1c(C)oc2c1c(C=NCc1ccccn1)c(O)c1ccccc12	-6.3%	-1.1%	-0.8	17.8µM*	?	-13.1%
CC1=CC(=O)C2=C(C)CC[C@H]3[C@H](C)C(=O)O[C@@H]3C12 (some centres not stated)	4.1%	·	·	13.1%	·	·
CN1Cc2c(C(=O)OC(C)(C)C)ncn2-c2ccsc2C1=O	-1.9%	·	·	6.2%	·	·
Cc1ccc(NC(=O)CSc2ncc(S(=O)(=O)c3ccccc3)c(=O)[nH]2)cc1C	-5.0%	1.9%	-2.8	-17.8%	8.9%	-18.3%
Cc1oc2c(cc(NS(=O)(=O)c3ccc4c5c(cccc35)C(=O)N4)c3ccccc32)c1C(=O)OC(C)C	14.8%	-0.4%	-1.2	-27.0%	20µM*	-6.6%
O=C(NC(=S)N1CCCCC1)c1cccnc1	-11.9%	-12.2%[15.4 µM]	1.6	?	11.2µM*	-11.6%
CC1(CC(=O)N/N=C/c2ccc(-c3ccc(C(=O)O)cc3)o2)OCCO1	-4.3%	-0.1%	-5.8	-20.3%	8.91µM*	-3.4%
Cc1n[nH]c(C)c1S(=O)(=O)N1CCCC(C(=O)Nc2ccc(Cl)cc2)C1 (configuration not stated)	-4.8%	·	·	·	6.5%[59 µM]	·
COCCCNC(=O)CCCn1c(=O)c2cccn2c2ccccc21	-1.0%	·	·	·	-1.3%[59 µM]	·
COc1cccc(NC(=O)CSCc2cc(=O)c3ccc(C)c(C)c3[nH]2)c1	12.0%	·	·	·	8.2%[59 µM]	·
Cc1nc(SCc2cccc(C(=O)O)c2)nc2c1CCCC2	-4.7%	-8.0%	0.5	-9.0%	-44.4%	26.7µM*
Cc1ccccc1/C=N/Nc1nc2ccccc2c(=O)n1O	-10.8%	0.4%	-1.7	31.6µM*	14.1µM*	11.9µM*
COc1ccc2c(c1)[C@]1(C)CCC(=O)C[C@H]1CC2	-12.8%	·	·	-0.1%	·	·
COCCNC(=S)Nc1ccc2nc(N3CCN(C)CC3)cc(C)c2c1	0.2%	-6.8%	-1.1	0.4%	?	-18.7%
O=C(c1ccncc1)N1CCN(C(=O)c2cccs2)CC1	9.8%	0.1%	-1.5	15.4%	-1.8%[12.7 µM]	0.0%
CN1CCN(C(=O)CCCN2C(=O)/C(=C/c3ccccc3)SC2=S)CC1	7.5%	-0.7%	1.1	5.7%	?	-10.5%
O=C(O)COc1ccccc1/C=N/NC(=O)CSc1nc2ccccc2s1	-16.9%	1.4%	-1.5	?	70.8µM*	-0.2%
COC(=O)c1ccccc1NC(=O)c1cc(C)nc2c1c(C)nn2-c1ccc(C)cc1	0.6%	·	·	·	2.7%[59 µM]	·
C=CCn1c(O)c(N=NC(=S)Nc2ccc(OC)c(Cl)c2)c2ccccc21	-9.0%	-3.4%	2.4	1.78µM*	35.5µM*	-8.5%
CCc1ccc(NC(=O)CN(Cc2ccccc2)S(=O)(=O)c2ccc3nc(C)sc3c2)cc1	9.5%	·	·	·	12.0%[59 µM]	·
Oc1c(N=Nc2nn[nH]n2)ccc2ccccc12	·	·	-1.0	·	·	16.8µM*
CCOc1ccccc1NC(=O)Cn1cc(C(=O)c2ccc(Cl)cc2)c(=O)c2ccc(C)nc21	4.2%	·	·	·	-24.3%[59 µM]	·
CCOC(=O)c1cc(-c2ccc(C)cc2)n(CC(=O)Nc2ccccc2F)c1C	-11.6%	·	·	·	5.0%[59 µM]	·
Cc1nn(CCc2n[nH]c(=S)n2-c2ccc(F)cc2)c(C)c1[N+](=O)[O-]	-2.6%	-0.1%	-2.6	-16.5%	2.24µM*	-17.4%

From PubChem BioAssay
